The full data set covers some 7,900 targets. This sample favours those with a hit. About 0.6% of all pairs of compound and target were hits.
Key:
Assay in all cases: log2 fold change, soluble protein after heating vs DMSO (PISA); higher = thermal stabilisation; K562 cells, 10 uM, 30 min; active = over 0.2 and 3.5 SD of the protein, either way, in both replicates (recomputed)
rucaparib = compound: CNCc1ccc(-c2[nH]c3cc(F)cc4c3c2CCNC4=O)cc1 [rucaparib]
How it was run: (§1)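 K562 cells (2×10^6 cells/mL) were treated with 10 μM compound for 30 min, and aliquots were heated for 3 min over 48°C-58°C. Pooled aliquots were extracted in PBS with 0.5% NP-40 at 4°C, and the supernatant after 21,000xg for 90 min was measured by TMTpro 16plex LC-MS/MS with channel sums equalised. Reported thermal stability, relative to control samples and from duplicates, is a log2 fold change.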

encorafenib = compound: COC(=O)N[C@@H](C)CNc1nccc(-c2cn(C(C)C)nc2-c2cc(Cl)cc(NS(C)(=O)=O)c2F)n1 [encorafenib]
How it was run: as §1

saracatinib = compound: CN1CCN(CCOc2cc(OC3CCOCC3)c3c(Nc4c(Cl)ccc5c4OCO5)ncnc3c2)CC1 [saracatinib]
How it was run: as §1

alvocidib = compound: CN1CC[C@H](c2c(O)cc(O)c3c(=O)cc(-c4ccccc4Cl)oc23)[C@H](O)C1 [alvocidib]
How it was run: as §1

Tubastatin A = compound: CN1CCc2c(c3ccccc3n2Cc2ccc(C(=O)NO)cc2)C1 [Tubastatin A]
How it was run: as §1

defactinib = compound: CNC(=O)c1ccc(Nc2ncc(C(F)(F)F)c(NCc3nccnc3N(C)S(C)(=O)=O)n2)cc1 [defactinib]
How it was run: as §1

[1] = compound: CNc1nc(-c2ccc3c(N)n[nH]c3c2)cc(N2C[C@@H](C(=O)NC3CCCCC3)CC[C@H]2C)n1
How it was run: as §1

[2] = compound: COC(=O)[C@H](CCSC)NC(=O)C1=C(C=C(C=C1)NC[C@H](CS)N)C2=CC=CC=C2
How it was run: as §1

[3] = compound: CNC(=O)C1=CC=CC=C1NC2=NC(=NC=C2Cl)NC3=C(C=C(C=C3)N4CCOCC4)OC
How it was run: as §1

sotrastaurin = compound: CN1CCN(c2nc(C3=C(c4c[nH]c5ccccc45)C(=O)NC3=O)c3ccccc3n2)CC1 [sotrastaurin]
How it was run: as §1

Measured: log2 fold change

CS (UniProt F8VU34)
inactive: rucaparib 0.268 | encorafenib 0.158

CLINT1 (UniProt Q14677)
inactive: saracatinib -0.003 | alvocidib -0.112 | Tubastatin A -0.029 | defactinib -0.002 | rucaparib 0.128 | [1] -0.062 | encorafenib -0.045 | [2] 0.036

CPNE5 (UniProt Q9HCH3)
inactive: alvocidib 0.134 | Tubastatin A 0.082 | [3] 0.049

CCDC82 (UniProt Q8N4S0)
UniProt Q8N4S0, sequence (Q8N4S0 whole entry, looked up): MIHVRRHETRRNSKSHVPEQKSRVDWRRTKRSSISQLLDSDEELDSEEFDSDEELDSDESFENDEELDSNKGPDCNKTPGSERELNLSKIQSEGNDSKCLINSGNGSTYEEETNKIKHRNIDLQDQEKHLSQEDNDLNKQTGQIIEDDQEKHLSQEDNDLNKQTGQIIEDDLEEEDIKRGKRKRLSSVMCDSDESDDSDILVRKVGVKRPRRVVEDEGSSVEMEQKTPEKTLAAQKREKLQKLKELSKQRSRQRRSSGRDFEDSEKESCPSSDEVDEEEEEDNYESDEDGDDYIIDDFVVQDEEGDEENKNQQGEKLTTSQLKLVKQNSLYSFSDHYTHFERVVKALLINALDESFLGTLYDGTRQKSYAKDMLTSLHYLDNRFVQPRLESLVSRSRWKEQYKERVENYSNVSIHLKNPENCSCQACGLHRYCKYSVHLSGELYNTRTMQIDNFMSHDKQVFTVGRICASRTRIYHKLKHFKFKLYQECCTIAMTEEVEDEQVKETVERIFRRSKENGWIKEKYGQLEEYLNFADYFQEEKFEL
inactive: saracatinib 0 | alvocidib -0.065 | Tubastatin A 0.102 | [3] 0.03 | defactinib -0.09 | rucaparib -0.069 | [1] -0.139 | encorafenib 0.021 | [2] -0.037

COMMD3-BMI1 (UniProt R4GMX3)
inactive: sotrastaurin -0.024 | alvocidib 0.05 | Tubastatin A -0.074

CDC25B isoform 4 (UniProt P30305)
UniProt P30305, sequence (P30305 whole entry, looked up): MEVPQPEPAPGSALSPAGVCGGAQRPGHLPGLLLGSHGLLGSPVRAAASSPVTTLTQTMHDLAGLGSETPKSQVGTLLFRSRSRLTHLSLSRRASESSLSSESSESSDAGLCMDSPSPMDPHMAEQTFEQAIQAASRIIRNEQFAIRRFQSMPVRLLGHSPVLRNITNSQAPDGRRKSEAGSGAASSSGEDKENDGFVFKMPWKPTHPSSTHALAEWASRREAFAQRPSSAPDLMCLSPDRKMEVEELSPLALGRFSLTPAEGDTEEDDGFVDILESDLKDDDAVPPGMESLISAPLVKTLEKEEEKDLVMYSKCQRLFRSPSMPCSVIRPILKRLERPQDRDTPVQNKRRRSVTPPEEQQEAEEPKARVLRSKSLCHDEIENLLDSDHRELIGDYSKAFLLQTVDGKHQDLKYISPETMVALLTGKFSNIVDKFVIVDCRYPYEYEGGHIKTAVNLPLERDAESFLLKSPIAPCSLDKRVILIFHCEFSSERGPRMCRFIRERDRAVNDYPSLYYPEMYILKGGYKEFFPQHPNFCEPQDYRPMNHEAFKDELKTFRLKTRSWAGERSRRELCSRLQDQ
inactive: sotrastaurin -0.018 | alvocidib -0.031 | [3] -0.019 | defactinib -0.25 | rucaparib 0.054 | encorafenib -0.059 | [2] 0.087

CCND3 (UniProt P30281)
UniProt P30281, sequence (P30281 whole entry, looked up): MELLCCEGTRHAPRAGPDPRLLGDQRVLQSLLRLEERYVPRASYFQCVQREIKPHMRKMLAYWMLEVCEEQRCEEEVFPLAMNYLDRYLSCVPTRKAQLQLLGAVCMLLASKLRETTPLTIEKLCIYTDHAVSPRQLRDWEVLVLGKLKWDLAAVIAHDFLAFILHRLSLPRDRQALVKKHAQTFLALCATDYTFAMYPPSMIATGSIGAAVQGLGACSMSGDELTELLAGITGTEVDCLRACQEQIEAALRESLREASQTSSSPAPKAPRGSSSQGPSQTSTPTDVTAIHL
inactive: saracatinib 0.03 | alvocidib 0.008 | Tubastatin A 0.242 | [3] -0.018 | defactinib -0.037 | rucaparib 0.113 | [1] -0.067 | encorafenib -0.11 | [2] 0

CREB3L2 (UniProt Q70SY1)
UniProt Q70SY1, sequence (Q70SY1 whole entry, looked up): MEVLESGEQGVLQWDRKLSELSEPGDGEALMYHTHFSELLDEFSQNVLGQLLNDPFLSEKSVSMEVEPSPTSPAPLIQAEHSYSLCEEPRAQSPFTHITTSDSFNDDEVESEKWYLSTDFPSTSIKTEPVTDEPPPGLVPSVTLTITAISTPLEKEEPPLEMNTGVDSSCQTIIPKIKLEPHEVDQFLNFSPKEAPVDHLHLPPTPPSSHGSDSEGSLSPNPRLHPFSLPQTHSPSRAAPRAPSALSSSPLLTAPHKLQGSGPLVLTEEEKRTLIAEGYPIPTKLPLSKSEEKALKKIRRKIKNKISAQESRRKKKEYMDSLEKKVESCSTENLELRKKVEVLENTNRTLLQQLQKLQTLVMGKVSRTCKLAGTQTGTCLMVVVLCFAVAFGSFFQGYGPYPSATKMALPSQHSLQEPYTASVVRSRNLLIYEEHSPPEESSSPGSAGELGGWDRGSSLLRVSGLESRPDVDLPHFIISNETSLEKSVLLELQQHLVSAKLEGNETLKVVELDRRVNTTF
inactive: alvocidib -0.242 | Tubastatin A 0.282 | [3] -0.19 | defactinib -0.039 | [2] -0.172

CLPTM1L (UniProt G5E9Z2)
inactive: sotrastaurin -0.288 | alvocidib 0.051 | Tubastatin A -0.109 | defactinib 0.002 | [2] -0.029

CD68 (UniProt P34810)
inactive: sotrastaurin -0.031 | [3] 0.043

CEMIP2 (UniProt Q9UHN6)
UniProt Q9UHN6, sequence (Q9UHN6 whole entry, looked up): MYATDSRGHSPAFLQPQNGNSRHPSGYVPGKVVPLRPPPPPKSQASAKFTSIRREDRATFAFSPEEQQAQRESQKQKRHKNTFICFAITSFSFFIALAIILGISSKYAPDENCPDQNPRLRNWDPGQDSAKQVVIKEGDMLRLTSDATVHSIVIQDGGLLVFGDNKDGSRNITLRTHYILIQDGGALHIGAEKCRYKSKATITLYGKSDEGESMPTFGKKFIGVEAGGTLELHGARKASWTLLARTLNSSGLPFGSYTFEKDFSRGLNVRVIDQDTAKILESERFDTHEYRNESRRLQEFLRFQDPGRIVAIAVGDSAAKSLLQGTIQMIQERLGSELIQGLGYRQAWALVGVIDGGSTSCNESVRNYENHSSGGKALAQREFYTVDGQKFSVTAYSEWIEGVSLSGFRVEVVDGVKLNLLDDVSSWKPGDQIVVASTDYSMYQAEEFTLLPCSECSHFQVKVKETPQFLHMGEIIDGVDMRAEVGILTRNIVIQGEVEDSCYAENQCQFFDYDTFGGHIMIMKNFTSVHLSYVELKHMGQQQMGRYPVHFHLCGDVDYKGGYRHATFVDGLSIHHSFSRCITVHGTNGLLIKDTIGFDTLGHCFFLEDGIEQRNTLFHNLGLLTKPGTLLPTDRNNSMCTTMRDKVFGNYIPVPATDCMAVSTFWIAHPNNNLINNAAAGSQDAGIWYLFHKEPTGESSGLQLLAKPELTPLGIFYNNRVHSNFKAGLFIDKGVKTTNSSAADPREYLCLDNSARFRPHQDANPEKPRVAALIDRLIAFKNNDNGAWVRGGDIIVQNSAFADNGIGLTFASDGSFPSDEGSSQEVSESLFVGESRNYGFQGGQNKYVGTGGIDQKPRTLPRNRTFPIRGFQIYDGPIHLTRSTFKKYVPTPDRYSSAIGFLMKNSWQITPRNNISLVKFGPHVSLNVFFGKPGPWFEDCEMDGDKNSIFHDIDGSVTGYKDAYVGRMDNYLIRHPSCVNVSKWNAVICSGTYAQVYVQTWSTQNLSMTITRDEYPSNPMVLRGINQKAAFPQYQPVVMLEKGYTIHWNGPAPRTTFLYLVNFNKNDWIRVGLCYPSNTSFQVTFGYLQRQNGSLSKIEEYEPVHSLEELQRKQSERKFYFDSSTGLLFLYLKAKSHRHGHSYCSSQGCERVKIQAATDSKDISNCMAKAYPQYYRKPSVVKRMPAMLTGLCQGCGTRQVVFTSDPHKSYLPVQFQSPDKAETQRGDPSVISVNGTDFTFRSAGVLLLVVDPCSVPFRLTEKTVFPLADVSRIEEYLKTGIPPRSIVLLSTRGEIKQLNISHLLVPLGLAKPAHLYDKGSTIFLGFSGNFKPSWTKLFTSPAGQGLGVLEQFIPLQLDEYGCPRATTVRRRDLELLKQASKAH
inactive: saracatinib -0.104 | alvocidib -0.055 | Tubastatin A -0.005 | [3] 0.032 | defactinib 0.017 | rucaparib 0.046 | [1] -0.026 | encorafenib -0.1 | [2] 0.029

COMMD1 (UniProt Q8N668)
UniProt Q8N668, sequence (Q8N668 whole entry, looked up): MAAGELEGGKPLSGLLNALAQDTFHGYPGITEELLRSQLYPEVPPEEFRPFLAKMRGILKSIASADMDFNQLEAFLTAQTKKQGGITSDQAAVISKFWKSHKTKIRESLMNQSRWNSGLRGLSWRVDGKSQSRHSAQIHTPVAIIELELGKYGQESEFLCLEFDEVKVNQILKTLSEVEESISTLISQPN
inactive: sotrastaurin -0.038 | Tubastatin A -0.213 | [3] 0.119 | defactinib -0.151 | rucaparib 0.15 | encorafenib -0.028 | [2] 0.092

CA1 (UniProt E5RIF9)
inactive: saracatinib 0.272 | Tubastatin A -0.178 | defactinib -0.09 | [1] 0.093 | [2] -0.129

COPS3 isoform 2 (UniProt Q9UNS2)
UniProt Q9UNS2, sequence (Q9UNS2 whole entry, looked up): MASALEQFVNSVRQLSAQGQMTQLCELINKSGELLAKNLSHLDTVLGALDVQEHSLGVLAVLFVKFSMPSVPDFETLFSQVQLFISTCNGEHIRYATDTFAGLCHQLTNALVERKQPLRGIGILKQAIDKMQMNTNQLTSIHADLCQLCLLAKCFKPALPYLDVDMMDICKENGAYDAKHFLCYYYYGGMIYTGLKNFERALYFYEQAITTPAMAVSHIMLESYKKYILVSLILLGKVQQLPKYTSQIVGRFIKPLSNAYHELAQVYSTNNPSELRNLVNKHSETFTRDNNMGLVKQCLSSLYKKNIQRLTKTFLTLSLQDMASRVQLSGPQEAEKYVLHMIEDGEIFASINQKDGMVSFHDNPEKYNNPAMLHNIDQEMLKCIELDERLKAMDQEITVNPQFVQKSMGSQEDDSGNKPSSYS
inactive: sotrastaurin 0.134 | Tubastatin A -0.005 | defactinib 0.109 | rucaparib -0.055 | encorafenib -0.041 | [2] 0.059

CDK2AP2 (UniProt O75956)
UniProt O75956, sequence (O75956 whole entry, looked up): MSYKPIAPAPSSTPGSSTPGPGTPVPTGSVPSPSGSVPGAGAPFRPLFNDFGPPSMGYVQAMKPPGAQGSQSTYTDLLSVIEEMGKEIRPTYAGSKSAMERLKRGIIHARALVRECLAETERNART
inactive: alvocidib -0.048 | [3] -0.092 | rucaparib 0.134 | encorafenib -0.038

CHST11 (UniProt Q9NPF2)
UniProt Q9NPF2, sequence (Q9NPF2 whole entry, looked up): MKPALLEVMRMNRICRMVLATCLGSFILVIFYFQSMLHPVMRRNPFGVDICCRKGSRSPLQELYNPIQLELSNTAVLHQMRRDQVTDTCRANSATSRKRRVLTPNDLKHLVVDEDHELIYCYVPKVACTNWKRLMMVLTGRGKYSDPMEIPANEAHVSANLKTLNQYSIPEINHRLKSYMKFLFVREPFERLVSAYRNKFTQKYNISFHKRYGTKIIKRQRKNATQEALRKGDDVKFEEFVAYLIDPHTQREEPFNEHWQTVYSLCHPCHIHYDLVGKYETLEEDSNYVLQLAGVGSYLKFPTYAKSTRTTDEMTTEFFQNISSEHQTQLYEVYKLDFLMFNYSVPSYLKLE
inactive: sotrastaurin -0.02 | alvocidib -0.049 | Tubastatin A 0.08 | [3] 0.079 | defactinib -0.003 | rucaparib 0.083 | encorafenib 0.177 | [2] -0.048

CFAP47 (UniProt Q6ZTR5)
inactive: saracatinib 0.001 | defactinib -0.063 | rucaparib -0.062 | [1] -0.142 | encorafenib -0.173 | [2] 0.084

C1D (UniProt Q13901)
UniProt Q13901, sequence (Q13901 whole entry, looked up): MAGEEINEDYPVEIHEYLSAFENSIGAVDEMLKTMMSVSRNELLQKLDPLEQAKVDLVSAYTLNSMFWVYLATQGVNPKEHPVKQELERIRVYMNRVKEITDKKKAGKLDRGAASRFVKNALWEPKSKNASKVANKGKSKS
inactive: sotrastaurin 0.005 | Tubastatin A 0.079 | [3] 0.001 | defactinib 0.042 | rucaparib -0.005 | encorafenib 0.009 | [2] 0.091

CLASP2 (UniProt O75122)
inactive: alvocidib -0.069 | [3] 0 | rucaparib 0 | encorafenib 0.098

CNRIP1 (UniProt Q96F85)
inactive: [3] 0.053

CEBPZOS (UniProt A8MTT3)
UniProt A8MTT3, sequence (A8MTT3 whole entry, looked up): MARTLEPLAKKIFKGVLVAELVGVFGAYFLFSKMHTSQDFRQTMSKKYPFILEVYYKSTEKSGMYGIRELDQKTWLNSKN
inactive: saracatinib 0.079 | Tubastatin A -0.06 | [3] 0.039 | defactinib -0.012 | rucaparib 0.159 | [1] -0.032 | encorafenib -0.038 | [2] -0.02

CNN1 (UniProt P51911)
UniProt P51911, sequence (P51911 whole entry, looked up): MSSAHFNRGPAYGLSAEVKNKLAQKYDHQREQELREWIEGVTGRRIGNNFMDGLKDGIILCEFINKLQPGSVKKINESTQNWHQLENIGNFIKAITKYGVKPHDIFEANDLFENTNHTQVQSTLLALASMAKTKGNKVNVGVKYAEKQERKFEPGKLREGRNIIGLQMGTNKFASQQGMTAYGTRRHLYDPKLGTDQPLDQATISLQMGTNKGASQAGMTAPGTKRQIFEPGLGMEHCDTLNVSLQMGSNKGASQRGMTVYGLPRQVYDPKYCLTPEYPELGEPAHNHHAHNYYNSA
inactive: sotrastaurin 0.15 | alvocidib -0.115 | Tubastatin A 0.126 | defactinib -0.028 | rucaparib 0.102 | encorafenib -0.046 | [2] 0.043
